Compounds with a hit are over-represented: about 0.71% of the library has one in this group of screens.
RTF Ca sens act – cardiac RTF calcium sensitivity activators, primary screen, biochemical, IANBD-TnC fluorescence, EC20 calcium; Troponin I, cardiac muscle (Homo sapiens) + Troponin T, cardiac muscle (Homo sapiens) + …; activation, % at 7.2 µM; actives 0.24% (n = 340,000); IANBD-labeled TnC RTF fluorescence at EC20 calcium; 0% EC20 calcium, 100% full calcium;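 active = activation above the mean over all tested compounds plus 3 SD, cut at about 30% in these data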;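 note: rise in fluorescence read as greater calcium sensitivity of cardiac thin filaments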
RTF Ca sens inh – cardiac RTF calcium sensitivity inhibitors, primary screen, biochemical, IANBD-TnC fluorescence, EC70 calcium. Troponin I, cardiac muscle (Homo sapiens) + Troponin T, cardiac muscle (Homo sapiens) + …. IANBD-labeled cardiac RTF, Ca2+ fluorescence. inhibition, % at 7.15 µM. actives 0.12% (n = 340,000). AID 493244, 2011;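 active = inhibition above the mean inhibition of all tested compounds plus 3 SD, cut at about 17% in these data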;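 note: assay run at fixed EC70 calcium of 1.6 mM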
IDE inh – human IDE inhibitors in live cells, primary screen, fluorescence polarization, HEK cells, FAbetaB substrate. inhibition, % at 5.59 µM. FAbetaB cleavage. actives 0.41% (n = 320,000). Insulin-degrading enzyme (Homo sapiens), P14735;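 active = percent inhibition above the average of all tested compounds plus 3 SD, set per screening campaign, cut at about 16% in these data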;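 note: IDE supplied by intact live HEK cells; FP after avidin binding of uncleaved biotin substrate so inhibition keeps polarization high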
Target sequence (P14735 whole entry, looked up): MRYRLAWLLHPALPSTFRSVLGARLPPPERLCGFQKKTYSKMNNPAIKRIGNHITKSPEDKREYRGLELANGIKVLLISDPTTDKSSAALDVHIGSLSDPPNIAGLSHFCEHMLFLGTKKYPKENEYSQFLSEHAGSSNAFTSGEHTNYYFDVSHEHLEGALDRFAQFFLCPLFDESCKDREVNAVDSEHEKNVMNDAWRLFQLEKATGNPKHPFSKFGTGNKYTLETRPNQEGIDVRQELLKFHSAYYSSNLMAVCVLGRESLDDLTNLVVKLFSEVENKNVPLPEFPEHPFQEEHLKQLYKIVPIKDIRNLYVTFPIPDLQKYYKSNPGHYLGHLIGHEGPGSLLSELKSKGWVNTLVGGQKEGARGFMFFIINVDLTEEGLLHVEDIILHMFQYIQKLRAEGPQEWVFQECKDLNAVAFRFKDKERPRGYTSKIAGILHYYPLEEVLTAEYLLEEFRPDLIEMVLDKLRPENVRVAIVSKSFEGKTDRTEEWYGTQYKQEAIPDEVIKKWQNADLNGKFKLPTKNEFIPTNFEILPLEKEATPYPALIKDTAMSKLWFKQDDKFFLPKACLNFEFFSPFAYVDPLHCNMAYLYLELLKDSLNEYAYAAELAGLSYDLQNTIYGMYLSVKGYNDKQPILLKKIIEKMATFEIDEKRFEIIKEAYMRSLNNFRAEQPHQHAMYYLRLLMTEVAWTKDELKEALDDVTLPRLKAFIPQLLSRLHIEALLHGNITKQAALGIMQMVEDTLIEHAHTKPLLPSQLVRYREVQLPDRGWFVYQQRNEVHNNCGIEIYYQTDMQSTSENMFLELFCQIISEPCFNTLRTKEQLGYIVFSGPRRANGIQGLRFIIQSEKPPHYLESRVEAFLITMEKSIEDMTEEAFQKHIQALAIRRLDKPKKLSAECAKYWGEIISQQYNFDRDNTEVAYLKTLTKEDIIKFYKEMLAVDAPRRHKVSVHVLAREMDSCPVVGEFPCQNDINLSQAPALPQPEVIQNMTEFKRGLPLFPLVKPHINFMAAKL
IDE cell activ – human IDE activators in live cells, primary screen, fluorescence polarization, HEK cells, FAbeta-B substrate | Insulin-degrading enzyme (Homo sapiens), P14735 | FAbeta-B cleavage; 0% vehicle, 100% cell-free pure enzyme wells | activation, % at 5.96 µM | actives 0.073% (n = 340,000) | AID 493087, 2011;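 active = activation above the mean of all tested compounds plus 3 SD, set per screening campaign, cut at about 17% in these data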
IDE inh confirm – human IDE inhibitors in live cells, confirmation, fluorescence polarization, HEK cells, FAbetaB substrate; shares compounds with IDE inh; FAbetaB cleavage; inhibition, % at 5.59 µM; actives 51% (n = 1,200); AID 435028, 2010;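 active = mean inhibition across triplicate wells above the cutoff set by the earlier primary insulin-degrading enzyme screen, cut at about 16% in these data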
HEK293 tox – cytotoxicity in HEK cells, cytotoxicity control for IDE inhibitor project, cell-based, luminescence | HEK293 cytotoxicity, ATP luminescence | inhibition, % at 5.59 µM | actives 28% (n = 1,200) | shares compounds with IDE inh; in the data active = inhibition above about 22%
IDE FP artifact – fluorescent or optically active artefacts, dose response, artefact control for IDE inhibitor project, biochemical, fluorescence polarization. shares compounds with IDE inh. FP counterscreen for fluorescent artifacts, IDE probe project. IC50, µM. 30 tested, under 10 active; call rule not given here
Each line names hits and unclear results; the compound was inactive in the other large screens (follow-up assays come after a bar, where shown).

CC1=C/C(=C\C=C(C#N)C#N)N(C)c2ccccc21	IDE inh 80.6 | IDE inh confirm 125.1 | HEK293 tox 22.8
C=CCOC(=O)C1=C(C)NC(=O)NC1/C=C/c1ccccc1OC (configuration not stated)	IDE inh 20.8 | IDE inh confirm inactive | HEK293 tox inactive
CN1/C(=C\C=O)C(C)(C)c2ccccc21	none
Cc1ccc(CN2CCC(CNC(=O)c3ccc(NC(=O)C4=CSCCO4)cc3)CC2)cc1	none
COc1ccc(C(=O)N/N=C/c2sc3ccccc3c2O)cc1	RTF Ca sens act 32.2, IDE inh 17.3 | IDE inh confirm 32.8 | HEK293 tox 86.7
O=C(N/N=C/c1sc2ccccc2c1O)c1ccccc1	RTF Ca sens act 47.1, IDE inh 33.9 | IDE inh confirm 61.5 | HEK293 tox 114.9
O=C(CSc1nnc(-c2cccc(Cl)c2)n1Cc1ccco1)Nc1ccccc1C(F)(F)F	none (no result: RTF Ca sens act, RTF Ca sens inh, IDE inh, IDE cell activ) | IDE FP artifact inactive
O=C(/C=C/c1ccc(Cl)cc1)NC(=S)Nc1ccc(NC(=O)c2ccco2)cc1	IDE inh 43.4 | IDE inh confirm 16.7 | HEK293 tox 77.4
O=C(O)Cc1sc(N/N=C\c2ccncc2)nc1-c1ccccc1	IDE inh 40.0 | IDE inh confirm 32.1 | HEK293 tox inactive
COc1ccc(N2C(=O)c3cccc4cccc(c34)C2=O)cc1	none
CC(=O)Nc1ccc(NC(=O)c2cc(-c3ccc(C)c(C)c3O)n[nH]2)cc1	none
Cc1ccccc1S(=O)(=O)Cc1ccc(C(=O)N2CCN(c3cccc(C)c3C)CC2)o1	IDE inh 16.7 | IDE inh confirm inactive | HEK293 tox 68.9
CCOc1ccc2nc(NC(=O)Cn3cnc4c3c(=O)n(C)c(=O)n4C)sc2c1	IDE inh 19.5 | IDE inh confirm inactive | HEK293 tox inactive
Cn1c(=O)c2c(nc(N3CCc4ccccc4C3)n2Cc2ccccc2F)n(C)c1=O	none
Cc1ccc(NC(=O)CSc2nnc(-c3cccc(Cl)c3)n2Cc2ccco2)c(C)c1	none (no result: RTF Ca sens act, RTF Ca sens inh, IDE inh, IDE cell activ) | IDE FP artifact inactive
Clc1ccc(/C=C/c2ncc[nH]2)c(Cl)c1	IDE inh 17.8 | IDE inh confirm inactive | HEK293 tox inactive
CCC(=O)NC(c1ccco1)c1cc(Cl)c2ccccc2c1O (configuration not stated)	IDE inh 16.2 | IDE inh confirm inactive | HEK293 tox inactive
COc1cc(/C=N\NC(=O)c2ccc(-c3ccccc3)cc2)cc(OC)c1O	IDE inh 19.1 | IDE inh confirm inactive | HEK293 tox inactive
O=C(OCc1c(-c2ccccc2)ncc2ccccc12)c1ccccc1C(F)(F)F	none
O=C1C=CC(=O)C(C2=C3C(=O)N(CCc4ccccc4)CC(=O)N3CCC2)=C1	IDE inh 40.1 (no result: RTF Ca sens act, RTF Ca sens inh, IDE cell activ) | IDE inh confirm inactive | HEK293 tox 123.8
O=C(c1ccco1)N1CCN(c2c(-c3ccccc3)c3cc(Cl)ccc3[nH]c2=O)CC1	none
N#C/C(=C/c1ccncc1)c1nc2ccccc2s1	IDE inh 43.9 | IDE inh confirm inactive | HEK293 tox inactive
COc1cc2c(cc1OC)C(COc1ccc([N+](=O)[O-])cc1)NCC2 (configuration not stated)	none
Cc1nc2scc(C)n2c(=O)c1S(=O)(=O)NC(C)c1ccccc1 (configuration not stated)	none
CSC1=NC(C)(C)C=C(/C=C/c2ccc(Cl)cc2Cl)N1	none
O=C(NCCc1cccc(F)c1)C1CCC(=O)N(CCCc2ccccc2)C1 (configuration not stated)	none
O=C(Cc1ccc(Cl)cc1)Nc1ccc(S(=O)(=O)Nc2cnc3ccccc3n2)cc1	none
COCCNC(=O)C(OC(=O)c1ccco1)c1ccccc1F (configuration not stated)	none
Cc1cccc(OCC(=O)NCC(=O)N/N=C/c2cccs2)c1	none
N#Cc1ccc(-c2cccnc2)nc1SCC(=O)c1ccccc1	IDE inh 23.4 | IDE inh confirm 41.7 | HEK293 tox inactive
CN(C)S(=O)(=O)N1C(=O)c2ccccc2C1=O	none
CC(=O)NC(c1ccco1)c1cc(Cl)c2ccccc2c1O (configuration not stated)	IDE inh 35.8 | IDE inh confirm inactive | HEK293 tox inactive
CCC1CCCCN1CCCNC(=O)CCNC(=O)Cn1cnc2ccccc2c1=O (configuration not stated)	none
Cc1cccc(S(=O)(=O)Nc2cccc3c2C(=O)c2ccccc2-3)c1	IDE inh 50.2 | IDE inh confirm 41.4 | HEK293 tox inactive
CSc1nccc(NC(=O)c2cccc(Br)c2)n1	none
N#C/C(=C\c1ccncc1)c1ccccn1	none
CCCCN1C(=O)C2Cc3c([nH]c4ccccc34)CN2C1=S (configuration not stated)	IDE inh 30.3 | IDE inh confirm 93.8 | HEK293 tox inactive
CCCCCCN1C=CC=C/C1=C\C=C(C#N)C#N	IDE inh 24.6 (no result: RTF Ca sens act, RTF Ca sens inh, IDE cell activ) | IDE inh confirm 35.2 | HEK293 tox inactive
COc1ccc(/C=C(/NC(=O)c2ccccc2)C(=O)N/N=C/c2cccs2)cc1OC	none
Cc1cccc(OCC(=O)NCC(=O)N/N=C/c2c(C)[nH]c3ccccc23)c1	IDE inh 16.5 | IDE inh confirm inactive | HEK293 tox inactive
Cc1nc2ccc(NC(=O)c3ccc(Cl)c(S(=O)(=O)N(C)c4ccccc4)c3)cc2s1	IDE inh 25.6 | IDE inh confirm inactive | HEK293 tox 53.6
COc1ccc([N+](=O)[O-])cc1/C=N/NC(=O)/C(=C\c1cccs1)NC(=O)c1ccccc1	IDE inh 28.2 | IDE inh confirm inactive | HEK293 tox inactive
COc1ccccc1/C=C/C1NC(=O)NC(C)=C1C(=O)OC(C)C (configuration not stated)	none
COc1ccc(OC)c(CNC(=O)CCC(=O)N2Cc3cccc(OC)c3Oc3ncccc32)c1	none
Cc1ccc(NC(=O)CSc2nnc(CSc3nc(C)cc(C)n3)n2Cc2ccco2)c(C)c1	none
Cc1ccc(-c2cc(C(=O)Nc3ccc(S(=O)(=O)Nc4ncccn4)cc3)[nH]n2)c(O)c1C	IDE inh 31.3 | IDE inh confirm 20.3 | HEK293 tox inactive
CCOC(=O)C1=C(c2ccccc2)OC(N)=C(C#N)C1c1ccc(Cl)s1 (configuration not stated)	none
CCCCn1c(=O)[nH]c2nc3cc(NC(C)=O)ccc3nc2c1=O	none
CC(C)=C(C#N)c1nc2ccccc2s1	IDE inh 37.7 | IDE inh confirm inactive | HEK293 tox inactive

Source: PubChem
